A number with no mark means an inactive call. Inconclusive results are not listed. Activity calls are given as the source filed them. Unless noted, calls come from the whole dose curve; as a rule, active = well fitted curve in either direction with a large enough effect (not every such curve was filed as active); inconclusive = small, poorly fitted or top-dose-only effect, or another doubt; inactive = flat fitted curve, though single readings scatter.
Columns and labels:
[1] = target: Lysosomal acid glucosylceramidase (Homo sapiens) (UniProt P04062); test: Glucocerebrosidase-p2 (AID 348; in the data active = potency below about 10 µM; note: potency is the fitted concentration of half-maximal effect); conditions: purified GBA, blue fluorogenic substrate, 40 min
Chain of Lysosomal acid glucosylceramidase (Homo sapiens) (P04062 whole entry, looked up): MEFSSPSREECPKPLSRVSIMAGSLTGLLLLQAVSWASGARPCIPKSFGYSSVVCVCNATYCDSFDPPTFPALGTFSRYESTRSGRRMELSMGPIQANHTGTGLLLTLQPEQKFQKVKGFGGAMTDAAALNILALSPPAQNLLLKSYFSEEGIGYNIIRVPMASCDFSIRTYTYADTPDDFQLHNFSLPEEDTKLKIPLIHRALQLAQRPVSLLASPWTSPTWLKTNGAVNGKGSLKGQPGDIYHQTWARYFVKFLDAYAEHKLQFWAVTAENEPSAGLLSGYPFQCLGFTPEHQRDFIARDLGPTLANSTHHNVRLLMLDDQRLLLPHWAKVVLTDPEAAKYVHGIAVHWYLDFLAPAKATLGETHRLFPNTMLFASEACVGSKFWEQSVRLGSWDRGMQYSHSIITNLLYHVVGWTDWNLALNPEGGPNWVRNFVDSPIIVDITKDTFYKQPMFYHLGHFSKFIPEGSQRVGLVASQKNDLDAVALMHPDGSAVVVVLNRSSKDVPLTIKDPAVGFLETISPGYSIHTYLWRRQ
Summary of the method: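 Compounds titrated from 0.6 nM upwards against 0.2 nM enzyme in pH 5.9 citric acid/KH2PO4, taurocholate, tween-20; blue fluorogenic substrate 80 uM, 40 min room temperature, stopped and read Ex 365/Em 440 for AC50.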

[2] = AP1 Signaling Pathway (AID 357); conditions: ME-180 AP-1-bla reporter, EGF-induced, beta-lactamase ratio, 5 h; at 7.69 µM (top of the series) unless noted;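 note: ME-180 reporter cells stimulated with EGF at its EC50 level; % is set by controls: 0 for no effect and ±100 for the full control effect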
Summary of the method: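 AP-1-bla ME-180 cells, Opti-MEM + 0.5% dialyzed FBS, plated overnight 37 °C. Cpd titration + EC50 EGF, 5 h 37 °C. CCF4 2.5 h RT; ex 405, em 460/530 ratio → %activity, AC50.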

[3] = target: Cytochrome P450 1A2 (Homo sapiens) (UniProt P05177); test: p450-cyp1a2 (AID 410; calls by dose curve; note: potency is the fitted concentration of half-maximal effect;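 for activity change, negative = inhibition: -100% = full effect of reference inhibitor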); conditions: recombinant CYP1A2, luciferin-ME demethylation, luminescence; series mostly up to 11.4 µM
Chain of Cytochrome P450 1A2 (Homo sapiens) (P05177 whole entry, looked up): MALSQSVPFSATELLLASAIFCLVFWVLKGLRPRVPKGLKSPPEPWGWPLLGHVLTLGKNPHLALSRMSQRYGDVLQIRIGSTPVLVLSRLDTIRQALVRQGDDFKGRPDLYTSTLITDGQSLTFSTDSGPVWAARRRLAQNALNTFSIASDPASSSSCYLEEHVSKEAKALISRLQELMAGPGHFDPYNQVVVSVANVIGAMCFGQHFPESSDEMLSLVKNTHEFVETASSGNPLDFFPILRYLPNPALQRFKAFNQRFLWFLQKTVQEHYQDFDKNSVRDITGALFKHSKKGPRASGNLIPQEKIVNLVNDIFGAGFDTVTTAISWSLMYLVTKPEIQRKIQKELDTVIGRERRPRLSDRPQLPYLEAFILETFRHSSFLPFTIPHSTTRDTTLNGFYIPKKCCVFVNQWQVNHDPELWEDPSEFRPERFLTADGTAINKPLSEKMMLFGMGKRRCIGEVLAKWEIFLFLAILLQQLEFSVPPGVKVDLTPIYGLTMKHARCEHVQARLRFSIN
Summary of the method: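 20nM CYP1A2 with 100uM Luciferin-ME (at Km) in 100mM KPO4; compound preincubated 10 min, NADPH regeneration added, 60 min at room temperature. Luciferin quantified by luminescence after detection reagent; normalized to 57 uM furafylline.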

[4] = NFAT Signaling Pathway (AID 444); conditions: Jurkat NFAT-bla M1, carbachol, beta-lactamase ratio, 5 h; at 7.69 µM (top of the series) unless noted;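 note: carbachol stimulus at about its EC50 of 1 µM final; % is set by controls: 0 for no effect and ±100 for the full control effect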
Summary of the method: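 Jurkat cells with NFAT-driven β-lactamase reporter and co-expressed M1 receptor, stimulated with carbachol (final 1 uM, ~EC50), compound titration, 5 h at 37 °C. CCF4 loaded 1 h at RT; 460/530 nm ratio gave %activity and AC50.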

[5] = Stat Signaling Pathway (AID 446); conditions: ME-180 SIE beta-lactamase reporter, IL-6 stimulated, 5 h; at 7.69 µM (top of the series) unless noted;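 note: ME-180 cervical cancer cells given 40 pM IL-6 alongside compound; SIE-controlled beta-lactamase reporter measured as 460/530 nm FRET emission ratio; % is set by controls: 0 for no effect and ±100 for the full control effect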
Summary of the method: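 ME-180 SIE-bla cells; overnight plating; cpd + IL-6 40 pM, 5 h, 37 C; LiveBLAzer 2.5 h RT; 460/530 nm emission ratio. Normalized to 300 pM IL-6 and 125 nM JAK inhibitor controls.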

[6] = target: Glucocorticoid receptor (Homo sapiens) (UniProt P04150); test: GR-GFP Redistribution (AID 450;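 active = compounds whose dose series gives a full or clear partial fitted curve of increased nuclear translocation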; note: potency is the fitted concentration of half-maximal effect); conditions: U2OS GR-GFP nuclear translocation, laser cytometry, 2 h
Chain of Glucocorticoid receptor (Homo sapiens) (P04150 whole entry, looked up, the tested form may be a part): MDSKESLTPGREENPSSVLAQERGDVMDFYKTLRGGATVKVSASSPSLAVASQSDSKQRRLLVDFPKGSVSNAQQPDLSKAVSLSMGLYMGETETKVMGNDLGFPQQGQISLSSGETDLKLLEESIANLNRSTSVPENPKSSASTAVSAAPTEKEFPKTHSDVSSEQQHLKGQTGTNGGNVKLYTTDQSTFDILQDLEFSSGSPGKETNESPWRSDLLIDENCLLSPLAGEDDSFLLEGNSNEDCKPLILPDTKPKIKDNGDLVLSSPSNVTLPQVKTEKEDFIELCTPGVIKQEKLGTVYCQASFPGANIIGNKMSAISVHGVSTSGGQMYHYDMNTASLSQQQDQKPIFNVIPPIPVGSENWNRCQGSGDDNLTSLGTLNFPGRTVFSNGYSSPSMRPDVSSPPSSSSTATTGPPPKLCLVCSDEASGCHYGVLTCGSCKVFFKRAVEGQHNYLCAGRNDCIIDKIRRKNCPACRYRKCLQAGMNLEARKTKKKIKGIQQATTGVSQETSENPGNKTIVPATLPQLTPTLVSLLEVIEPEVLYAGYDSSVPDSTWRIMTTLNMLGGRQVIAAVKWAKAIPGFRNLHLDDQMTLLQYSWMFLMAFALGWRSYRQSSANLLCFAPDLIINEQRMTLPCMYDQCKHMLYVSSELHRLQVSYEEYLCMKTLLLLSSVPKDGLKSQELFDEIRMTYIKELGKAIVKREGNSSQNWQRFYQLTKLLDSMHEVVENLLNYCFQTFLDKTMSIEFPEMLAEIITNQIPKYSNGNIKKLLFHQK

[7] = target: Glucocorticoid receptor (Homo sapiens) (UniProt P04150); test: GR-EFC Redistribution (AID 451; calls by dose curve; note: potency is the fitted concentration of half-maximal effect); conditions: CHO-K1 GR-EFC translocation, beta-gal luminescence, 2 h
Summary of the method: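 CHO-K1 cells expressing nuclear EA and GR-ED fragments of b-gal; compounds titrated up to 46 uM final, 2 h at 37 C. GR nuclear translocation read as complemented b-gal luminescence after 1 h RT detection.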

[8] = target: Mitogen-activated protein kinase 10 (Mus musculus) (UniProt Q61831); test: JNK3 AlphaScreen Assay (AID 530); conditions: JNK3 lysate, c-Jun phosphorylation; series mostly up to 11.4 µM;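 note: kinase came from lysate of stimulated human HepG2 cells; signal reports phosphorylation of biotinylated GST-cJun 1-79 at Ser73 with 10 µM ATP; % is set by controls: 0 for no effect and ±100 for the full control effect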
Summary of the method: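 Pre-activated (IL-1β/TNFα) JNK3 in HepG2 lysates phosphorylates biotin-GST-cJun(1-79), 10 uM ATP; anti-phospho-cJun(Ser73) AlphaScreen read at room temperature, pH 7.6 Tris buffer. Compounds pre-incubated 15 min as titrations.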

[9] = target: 3',5'-cyclic-AMP phosphodiesterase 4B (Homo sapiens) (UniProt Q07343); test: qHTS Assay for Inhibitors of PDE-IV (AID 607; active = well fitted activation curve with a large enough effect in the main read-out, with a control signal flat, not every such curve was filed as active; note: % of control where 0% means no effect); conditions: HEK293 ACTOne CNG channel cells, membrane potential fluorescence; series mostly up to 22.9 µM
Chain of 3',5'-cyclic-AMP phosphodiesterase 4B (Homo sapiens) (Q07343 whole entry, looked up): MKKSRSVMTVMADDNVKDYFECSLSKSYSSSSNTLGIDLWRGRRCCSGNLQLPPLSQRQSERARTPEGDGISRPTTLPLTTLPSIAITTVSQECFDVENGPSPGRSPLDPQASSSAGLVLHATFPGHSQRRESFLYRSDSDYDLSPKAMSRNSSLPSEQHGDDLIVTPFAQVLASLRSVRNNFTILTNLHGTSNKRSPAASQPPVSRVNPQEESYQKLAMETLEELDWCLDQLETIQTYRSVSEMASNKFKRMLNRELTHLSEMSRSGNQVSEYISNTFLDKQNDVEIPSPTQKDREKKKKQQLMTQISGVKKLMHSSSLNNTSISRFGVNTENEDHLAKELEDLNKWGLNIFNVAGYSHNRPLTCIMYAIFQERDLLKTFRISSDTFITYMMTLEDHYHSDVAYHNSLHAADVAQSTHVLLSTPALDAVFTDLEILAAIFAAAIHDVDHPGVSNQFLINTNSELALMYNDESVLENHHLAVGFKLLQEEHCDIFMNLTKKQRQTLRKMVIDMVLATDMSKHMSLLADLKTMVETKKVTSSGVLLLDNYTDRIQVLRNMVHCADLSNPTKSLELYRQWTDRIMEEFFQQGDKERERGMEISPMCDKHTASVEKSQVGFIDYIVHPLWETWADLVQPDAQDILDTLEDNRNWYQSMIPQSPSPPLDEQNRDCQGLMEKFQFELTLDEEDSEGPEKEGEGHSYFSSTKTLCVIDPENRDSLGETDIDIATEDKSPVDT
Summary of the method: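 ACTOne HEK293 cells carry a modified cAMP-gated CNG channel and express endogenous PDE4; plated 1000 cells/well, compounds up to 22.9 uM final. Membrane-potential dye fluorescence (ex 535/em 590) was read; parental cells received 10 uM forskolin + 100 uM RO 20-1724.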

[10] = target: Cytochrome P450 2D6 (Homo sapiens) (UniProt P10635); test: qHTS Assay for Inhibitors and Substrates of Cytochrome P450 2D6 (AID 891; active = well fitted curve in the direction sought with a large enough effect; an effect the other way counts as inactive or inconclusive; note: nearly all actives have a fitted effect of over 60% in size; note: potency is the fitted concentration of half-maximal effect); conditions: recombinant CYP2D6, luciferin-ME EGE luminescence; series mostly up to 11.4 µM
Chain of Cytochrome P450 2D6 (Homo sapiens) (P10635 whole entry, looked up): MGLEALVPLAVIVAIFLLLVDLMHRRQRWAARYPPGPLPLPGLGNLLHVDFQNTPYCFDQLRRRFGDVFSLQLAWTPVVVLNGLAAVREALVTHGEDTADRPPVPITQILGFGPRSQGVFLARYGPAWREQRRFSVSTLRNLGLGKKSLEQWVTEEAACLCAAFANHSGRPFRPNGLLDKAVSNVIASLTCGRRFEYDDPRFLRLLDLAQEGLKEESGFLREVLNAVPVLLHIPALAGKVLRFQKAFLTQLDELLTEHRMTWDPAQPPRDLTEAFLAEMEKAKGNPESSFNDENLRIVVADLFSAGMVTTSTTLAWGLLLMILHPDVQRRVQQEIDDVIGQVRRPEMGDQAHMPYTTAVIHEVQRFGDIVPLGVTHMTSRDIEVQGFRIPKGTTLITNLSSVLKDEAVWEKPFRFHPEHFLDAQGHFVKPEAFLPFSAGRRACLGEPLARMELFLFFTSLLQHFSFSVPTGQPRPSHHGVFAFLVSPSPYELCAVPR
Summary of the method: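 Human CYP2D6 (5 nM) with 30 uM Luciferin-ME EGE (at Km) in 100 mM KPO4, compound preincubated 10 min, then NADPH regeneration system for 60 min at room temperature. Luciferin read by luminescence; normalized to 1.43 uM quinidine.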

[11] = target: Cytochrome P450 3A4 (Homo sapiens) (UniProt P08684); test: qHTS Assay for Activators of Cytochrome P450 3A4 (AID 885; active = well fitted curve in the direction sought with a large enough effect; an effect the other way counts as inactive or inconclusive; note: nearly all actives have a fitted effect of over 65% in size); conditions: recombinant CYP3A4, Luciferin-PPXE luminescence, 60 min; series mostly up to 11.4 µM
Chain of Cytochrome P450 3A4 (Homo sapiens) (P08684 whole entry, looked up): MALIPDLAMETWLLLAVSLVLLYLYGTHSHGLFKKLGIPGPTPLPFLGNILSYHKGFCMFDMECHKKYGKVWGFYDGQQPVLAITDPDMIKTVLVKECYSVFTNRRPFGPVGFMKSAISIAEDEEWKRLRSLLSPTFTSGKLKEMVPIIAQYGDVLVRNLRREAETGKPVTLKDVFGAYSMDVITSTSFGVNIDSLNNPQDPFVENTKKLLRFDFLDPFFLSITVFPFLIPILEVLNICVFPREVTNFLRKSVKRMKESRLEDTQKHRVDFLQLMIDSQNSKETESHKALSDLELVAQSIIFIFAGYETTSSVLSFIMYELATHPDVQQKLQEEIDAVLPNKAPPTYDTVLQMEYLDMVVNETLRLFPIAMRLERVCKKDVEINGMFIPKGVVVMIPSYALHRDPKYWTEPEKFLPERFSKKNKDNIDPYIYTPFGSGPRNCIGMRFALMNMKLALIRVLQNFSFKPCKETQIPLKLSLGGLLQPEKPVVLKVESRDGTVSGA
Summary of the method: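 20nM CYP3A4 + 25uM Luciferin-PPXE (=KM), 200mM KPO4; cpd 10 min RT; NADPH regen, 60 min RT; stop w/ detection buffer, 20 min; luminescence. Normalized to 57 uM ketoconazole.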

[12] = target: Cytochrome P450 2C19 (Homo sapiens) (UniProt P33261); test: qHTS Assay for Inhibitors and Substrates of Cytochrome P450 2C19 (AID 899; active = well fitted curve in the direction sought with a large enough effect; an effect the other way counts as inactive or inconclusive; note: potency is the fitted concentration of half-maximal effect; nearly all actives have a fitted effect of over 60% in size); conditions: recombinant CYP2C19, luciferin-H EGE luminescence; series mostly up to 11.4 µM
Chain of Cytochrome P450 2C19 (Homo sapiens) (P33261 whole entry, looked up): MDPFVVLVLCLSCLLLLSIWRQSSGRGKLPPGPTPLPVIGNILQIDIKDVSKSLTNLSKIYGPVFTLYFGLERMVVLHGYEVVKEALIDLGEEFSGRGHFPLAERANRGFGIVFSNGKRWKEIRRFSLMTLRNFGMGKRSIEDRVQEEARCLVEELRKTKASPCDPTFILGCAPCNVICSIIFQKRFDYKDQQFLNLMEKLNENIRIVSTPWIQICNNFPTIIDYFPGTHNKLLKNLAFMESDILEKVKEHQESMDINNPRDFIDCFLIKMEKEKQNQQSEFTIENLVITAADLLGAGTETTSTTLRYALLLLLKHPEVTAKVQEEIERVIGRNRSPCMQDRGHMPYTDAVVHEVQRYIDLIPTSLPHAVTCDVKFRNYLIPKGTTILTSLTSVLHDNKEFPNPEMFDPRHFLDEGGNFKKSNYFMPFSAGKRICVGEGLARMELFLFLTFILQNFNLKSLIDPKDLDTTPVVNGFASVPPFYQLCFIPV
Summary of the method: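 5 nM human CYP2C19 with 10uM Luciferin-H EGE (at KM) in 50mM KPO4, compound preincubated 10 min at 37C, then NADPH regeneration for 60 min at 37C. Luciferin read by luminescence after detection reagent; normalized to 57uM ketoconazole as full inhibition.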

[13] = qHTS Assay for Identification of Small Molecule Agonists for Hypoxia Response Element Signaling Pathway (AID 914; active = well fitted activation curve with a large enough effect in the signal ratio, with a control signal flat, not every such curve was filed as active; the % refers to the signal ratio; note: % of control where 0% means no effect); conditions: ME-180 (cervical carcinoma) HRE-bla reporter, beta-lactamase ratio, CoCl2, 17 h; activation: active compounds read high
Summary of the method: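 AC50 values come from titration-series %Activity, taken as the 460/530nm ratio of CCF4 fluorescence (excitation 405nm). CellSensor HRE-bla ME-180 cells were treated 17 hours at 37 C with compound plus an EC50 level of CoCl2.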

Structure (SMILES): CN(C)CCNc1nc2c(c(=O)n(C)c(=O)n2C)n1C
- Potency [1]: > 11.4 µM
- activity change, negative = inhibition [2]: -7.15%
- Potency [3]: inactive
- activity change, negative = inhibition [4]: 4.81%
- activity, negative = inhibition [5]: 9.47%
- Potency [6]: > 46 µM
- Potency [7]: > 9.22 µM
- Potency [8]: inactive
- Potency [9]: inactive
- Potency [10]: inactive

Structure (SMILES): Cc1ccc([C@@H](O)c2cnc(C)n2Cc2ccccc2)cc1
- Potency [1]: > 11.4 µM
- activity change, negative = inhibition [2]: -7.71%
- Potency [3]: inactive
- activity change, negative = inhibition [4]: -10.9%
- activity, negative = inhibition [5]: -4.84%
- Potency [6]: > 46 µM
- Potency [7]: > 9.22 µM
- Potency [8]: inactive
- Potency [9]: inactive
- Potency [11]: inactive
- Potency [10]: 0.631 µM (active)
- Potency [12]: 1.26 µM (active)

Structure (SMILES): S=C1SCN(C2CCCCCCCCCCC2)CN1C1CCCCCCCCCCC1
- Potency [1]: > 11.4 µM
- activity change, negative = inhibition [2]: -6.27%
- activity change, negative = inhibition [3]: -14.7% [at 2.29 µM]
- activity change, negative = inhibition [4]: 6.16%
- activity, negative = inhibition [5]: -6.56%
- Potency [6]: > 46 µM
- Potency [7]: > 9.22 µM
- Potency [8]: inactive
- Potency [9]: inactive
- Potency [11]: inactive
- Potency [12]: 3.98 µM (active)
- activation [13]: 24.8%

Structure (SMILES): CC[C@H](C(=O)c1cccs1)C(O)(C(F)(F)F)C(F)(F)F
- Potency [1]: > 11.4 µM
- activity change, negative = inhibition [2]: -7.57%
- activity change, negative = inhibition [3]: -17.5% [at 2.29 µM]
- activity change, negative = inhibition [4]: 20.8%
- activity, negative = inhibition [5]: -6.19%
- Potency [6]: > 46 µM
- Potency [7]: > 9.22 µM
- Potency [8]: inactive
- Potency [9]: inactive
- Potency [10]: 3.16 µM (active)

Structure (SMILES): O=S1(=O)[C@H]([C@H]2CC3c4ccccc4C2c2ccccc23)[C@@H](N2CCCCC2)[C@@H]1c1ccccc1
- Potency [1]: > 11.4 µM
- activity change, negative = inhibition [2]: 28.4%
- activity change, negative = inhibition [3]: 1.6% [at 2.29 µM]
- activity change, negative = inhibition [4]: -27.2%
- activity, negative = inhibition [5]: 10.9%
- Potency [6]: > 46 µM
- Potency [7]: > 9.22 µM
- Potency [8]: inactive
- Potency [9]: inactive
- Potency [11]: inactive
- Potency [10]: 3.16 µM (active)
- Potency [12]: 2.51 µM (active)

Structure (SMILES): NS(=O)(=O)c1cc2c(cc1Cl)=NC(CCC(=O)O)=NS=2(=O)O
- Potency [1]: > 11.4 µM
- activity change, negative = inhibition [2]: -7.99%
- Potency [3]: inactive
- activity change, negative = inhibition [4]: 7.52%
- activity, negative = inhibition [5]: 10.8%
- Potency [6]: > 46 µM
- Potency [7]: > 9.22 µM
- Potency [8]: inactive
- Potency [9]: inactive
- Potency [10]: inactive

Structure (SMILES): NCCCc1c(-c2ccccc2)nc(N)[nH]c1=O
- Potency [1]: > 11.4 µM
- activity change, negative = inhibition [2]: 0.759%
- Potency [3]: inactive
- activity change, negative = inhibition [4]: 4.17%
- activity, negative = inhibition [5]: 9.18%
- Potency [6]: > 46 µM
- Potency [7]: > 9.22 µM
- Potency [8]: inactive
- Potency [9]: inactive
- Potency [10]: inactive

Structure (SMILES): CC[C@H]1CN(C)[C@H]2Cc3c([nH]c4ccccc34)C(=O)C[C@H]1[C@H]2C(=O)OC
- Potency [1]: > 11.4 µM
- activity change, negative = inhibition [2]: -2.14%
- Potency [3]: inactive
- activity change, negative = inhibition [4]: 11.7%
- activity, negative = inhibition [5]: 8.84%
- Potency [6]: > 46 µM
- Potency [7]: > 9.22 µM
- Potency [8]: inactive
- Potency [9]: inactive
- Potency [10]: inactive

Structure (SMILES): CCCn1cnc2c(SCc3ccc(Cl)cc3)nc(N)nc21
- Potency [1]: > 11.4 µM
- activity change, negative = inhibition [2]: -19.8%
- Potency [3]: 1.26 µM (active)
- activity change, negative = inhibition [4]: -4.9%
- activity, negative = inhibition [5]: -5.52%
- Potency [6]: > 46 µM
- Potency [7]: > 9.22 µM
- Potency [8]: inactive
- Potency [9]: inactive
- Potency [11]: inactive
- Potency [12]: 0.501 µM (active)

Structure (SMILES): COc1cc2nncc(SCc3ccc(Cl)c(Cl)c3)c2cc1OC
- Potency [1]: > 11.4 µM
- activity change, negative = inhibition [2]: 0.364%
- Potency [3]: 0.794 µM (active)
- activity change, negative = inhibition [4]: 1.06%
- activity, negative = inhibition [5]: -13.6%
- Potency [6]: > 46 µM
- Potency [7]: > 9.22 µM
- Potency [8]: inactive
- Potency [9]: inactive
- Potency [11]: inactive
- Potency [12]: 2.51 µM (active)

Structure (SMILES): O=C1NC(=O)[C@@](Cc2ccccc2)(c2cccnc2)N1
- Potency [1]: > 11.4 µM
- activity change, negative = inhibition [2]: -12.7%
- activity change, negative = inhibition [3]: -17.1% [at 2.29 µM]
- activity change, negative = inhibition [4]: 9.84%
- activity, negative = inhibition [5]: -7.87%
- Potency [6]: > 46 µM
- Potency [7]: > 9.22 µM
- Potency [8]: inactive
- Potency [9]: inactive
- Potency [11]: inactive
- activation [13]: 5.55%

Structure (SMILES): O=C(O)c1ccc(Oc2nc3ccccc3s2)cc1
- Potency [1]: > 11.4 µM
- activity change, negative = inhibition [2]: -5.86%
- Potency [3]: 3.16 µM (active)
- activity change, negative = inhibition [4]: 11.2%
- activity, negative = inhibition [5]: 5.77%
- Potency [6]: > 46 µM
- Potency [7]: > 9.22 µM
- Potency [8]: inactive
- Potency [9]: inactive
- Potency [11]: inactive
- Potency [12]: 3.98 µM (active)

Structure (SMILES): O=C(CSC1=NCCN1)Nc1ccccc1
- Potency [1]: > 11.4 µM
- activity change, negative = inhibition [2]: 15%
- Potency [3]: 3.98 µM (active)
- activity change, negative = inhibition [4]: -6.05%
- activity, negative = inhibition [5]: -2.98%
- Potency [6]: > 46 µM
- Potency [7]: > 9.22 µM
- Potency [8]: inactive
- Potency [9]: inactive
- Potency [10]: 1.58 µM (active)

Structure (SMILES): O=C(O)C1(C(=O)O)CCN(S(=O)(=O)c2ccccc2)CC1
- Potency [1]: > 11.4 µM
- activity change, negative = inhibition [2]: -0.169%
- activity change, negative = inhibition [3]: 14% [at 2.29 µM]
- activity change, negative = inhibition [4]: 5.93%
- activity, negative = inhibition [5]: 11.9%
- Potency [6]: > 46 µM
- Potency [7]: > 9.22 µM
- Potency [8]: inactive
- Potency [9]: inactive
- Potency [10]: inactive
